{"source": "PubChem BioAssay (NCATS)", "note": "Records with an inconclusive call do not appear. Active and inactive are the calls of the source. Calls come from the whole dose curve; as a rule, active = well fitted curve in either direction with a large enough effect (not every such curve was filed as active); inconclusive = small, poorly fitted or top-dose-only effect, or another doubt; inactive = flat fitted curve, though single readings scatter."}
{"test": "AP1 Signaling Pathway (AID 357);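 note: ME-180 reporter cells stimulated with EGF at its EC50 level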", "details": "ME-180 AP-1-bla reporter, EGF-induced, beta-lactamase ratio, 5 h; series mostly up to 17.2 µM", "from_the_text": "NCGC Assay Overview: Activator protein-1 (AP-1), a transcription factor, plays an important role in tumor genesis by regulating genes involved in cell proliferation, differentiation, apoptosis, and angiogenesis. AP-1 activity is induced by a complex network of signaling pathways that involves extracellular signals, such as growth factors. The AP-1 protein complex formed from c-Fos and c-Jun binding to the AP-1 response element results in transcriptional activation of genes containing such elements within their promoter. Low molecular weight molecules have been discovered and developed to modulate various components of these signaling pathways, for example, MAP kinase inhibitors. However, many points of pathway modulation remain untested due to the lack of chemical probes making this signaling locus of general interest. Using a beta-lactamase reporter-gene under control of the AP-1 response element, a cell-based assay [CellSensor(TM) AP-1-bla ME-180 developed by Invitrogen Corp.] was used to measure EGF-induced signaling. Library compounds were measured for their ability to modulate positively or negatively the action of EC50 EGF on reporter gene activity. Compounds were screened in a titration series in 1536-well format. Positive and negative modulators were identified based on the AC50 values derived from the screening data.\nNCGC Assay Protocol Summary: 2500 cells/5uL in Opti-MEM medium containing 0.5% dialyzed FBS, 0.1 mM NEAA, 1 mM sodium pyruvate and 10 mM HEPES was dispensed into 1536-well plates and cells were cultured at 37 degrees Celsius overnight. […] After centrifugation at 1000 rpm for 2 seconds the plates were incubated at 37 degrees Celsius for 5 hours. 1 uL of CCF4-dye mixture was added to each well. After incubated at room temperature for 2.5 hours the plates were measured on an EnVision plate reader at Excitation 405nm, Emission1=460nm and Emission 2=530nm. The %Activity was determined from the ratio of 460nm/530nm."}
{"compound": "O=C(O)CCC(=O)c1ccc(-c2ccccc2)cc1", "outcome": "inactive"}
{"compound": "CC(=O)N=c1sc(S(N)(=O)=O)nn1C", "outcome": "inactive"}
{"compound": "N[C@@H](Cc1cc(I)c(Oc2ccc(O)c(I)c2)c(I)c1)C(=O)O", "outcome": "inactive"}
{"compound": "CC(=O)[C@H]1CC[C@H]2[C@@H]3C=CC4=CC(=O)CC[C@@]4(C)[C@H]3CC[C@]12C", "outcome": "inactive"}
{"compound": "O=C(O)Cc1cc(I)c(Oc2ccc(O)c(I)c2)c(I)c1", "outcome": "inactive"}
{"compound": "O=C(O)c1ccc(OCCn2ccnc2)cc1", "outcome": "inactive"}
{"compound": "CN1C(=O)OC(C)(C)C1=O", "outcome": "inactive"}
{"compound": "Cc1cc(C)c(NC(=O)C[C@H](CC(=O)O)c2cccc3ccccc23)c(C(=O)N2CCC3(CCCC3)CC2)c1", "outcome": "inactive"}
{"compound": "CC(=O)Oc1cccc2c1C(=O)c1c(OC(C)=O)cc(C(=O)O)cc1C2=O", "outcome": "inactive"}
{"compound": "CN(CCO)CC(O)Cn1cnc2c1c(=O)n(C)c(=O)n2C", "note": "(configuration not stated) (tested in a mixture with another compound)", "outcome": "inactive"}
{"compound": "Cc1ncc(C[n+]2csc(CCO)c2C)c(N)n1", "outcome": "inactive"}
{"compound": "CCCOc1cc(N)ccc1C(=O)OCCN(CC)CC", "outcome": "inactive"}
{"compound": "CCCC(CCC)C(=O)OC1C[C@H]2CC[C@@H](C1)[N+]2(C)C", "note": "(some centres not stated)", "outcome": "inactive"}
{"compound": "Oc1ccc(/C=C/c2cc(O)cc(O)c2)cc1", "outcome": "inactive"}
{"compound": "Cn1cc(NC(=O)c2cc(NC(=O)c3cc(NC=O)cn3C)cn2C)cc1C(=O)NCCC(=N)N", "outcome": "inactive"}
{"compound": "Cn1nnnc1SCC1=C(C(=O)O)N2C(=O)[C@@H](NC(=O)[C@H](O)c3ccccc3)[C@H]2SC1", "outcome": "inactive"}
{"compound": "COc1cc(S(C)=O)ccc1-c1nc2ncccc2[nH]1", "note": "(configuration not stated)", "outcome": "inactive"}
{"compound": "CNC(=O)c1c(I)c(C(=O)NCC(=O)Nc2c(I)c(C(=O)O)c(I)c(C(=O)NCCO)c2I)c(I)c(N(C)C(C)=O)c1I", "outcome": "inactive"}
{"compound": "CN1CCc2c(c3ccccc3n2Cc2ccccc2)C1", "outcome": "inactive"}
{"compound": "O=P(O)(O)OP(=O)(O)O", "outcome": "inactive"}
{"compound": "C[C@]12CC[C@@H]3c4ccc(OC(=O)c5ccccc5)cc4CC[C@H]3[C@@H]1CC[C@@H]2O", "outcome": "inactive"}
{"compound": "N[C@H](CC(=O)O)C(=O)O", "outcome": "inactive"}
{"compound": "Cc1cccc(C)c1NC(=O)C1CCCCN1C", "note": "(configuration not stated)", "outcome": "inactive"}
{"compound": "CCc1cn([C@H]2C[C@H](O)[C@@H](CO)O2)c(=O)[nH]c1=O", "outcome": "inactive"}
{"compound": "CC1(C)S[C@@H]2[C@H](NC(=O)C3(N)CCCCC3)C(=O)N2[C@H]1C(=O)O", "outcome": "inactive"}
{"compound": "CCCCC(=O)O[C@H]1CC[C@H]2[C@@H]3CCc4cc(O)ccc4[C@H]3CC[C@]12C", "outcome": "inactive"}
{"compound": "O=C1NCCN1c1ncc([N+](=O)[O-])s1", "outcome": "inactive"}
